According to PubChem BioAssay AID623944 (Vanderbilt Specialized Chemistry Center, 2012):
Activity calls are given as the source filed them. No rule for the calls is given here.

Experiment: PubChem AID 623944
Conditions: Ricerca radioligand binding panel, % inhibition, at 10 µM, stronger effect = higher value

Question: With `O=C(Nc1ccc(N(Cc2ccsc2)C(=O)Cn2nnc3ccccc32)cc1)C1CC1` as the compound, how does the inhibition (GABA-A flunitrazepam site inhibition) read?
Answer: Its inhibition is 22%.

Question: And the inhibition (adenosine A3 binding inhibition)?
Answer: Its inhibition is 20%.

Question: And the inhibition (androgen receptor binding inhibition)?
Answer: The inhibition was 42%.

Question: What about the inhibition of the same compound?
Answer: Its inhibition is 75% (inactive).

Question: What about the inhibition (cannabinoid CB1 binding inhibition) of the same compound?
Answer: Its inhibition is 25%.

Question: And the inhibition (dopamine D2S binding inhibition)?
Answer: Its inhibition is 4%.

Question: What about the inhibition (dopamine transporter binding inhibition) of the same compound?
Answer: Its inhibition is 12%.

Question: And the inhibition (hERG binding inhibition)?
Answer: Its inhibition is 15%.

Question: What about the inhibition (kappa opioid binding inhibition) of the same compound?
Answer: Its inhibition is 20%.

Question: And the inhibition (muscarinic M1 binding inhibition)?
Answer: Its inhibition is -7%.

Question: And the inhibition (norepinephrine transporter binding inhibition)?
Answer: The inhibition was 18%.

Question: And the inhibition (serotonin transporter binding inhibition)?
Answer: The inhibition was -1%.

Question: And the inhibition (sigma receptor binding inhibition)?
Answer: The inhibition was 42%.
